High-throughput results (PubChem BioAssay)
Only a selection was taken, and hits are over-represented in it overall.
CHX counter – affects cycloheximide protein synthesis inhibition readout, counter-screen; 12% of 300,000 active; cell reporter, cycloheximide protein synthesis inhibition counterscreen; max response, %; AID 2314; in the data active means max response mostly above about 13%, no sharp cut-off; inactive means mostly below about 14%; further: read at 38.3 µM for the half of the compounds with a filed dose
Tb PYK inh – inhibitors of Trypanosoma brucei pyruvate kinase. Q57TT1. TbPYK enzyme, Kinase-Glo Plus ATP luminescence, 45 min. 0.12% of 410,000 active. Potency, µM (series often up to 76.8 µM), hits mostly inhibitors; further: nearly all actives have a fitted effect of over 50% in size
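Assay buffer: 50 mM TEA pH 7.2, 100 mM KCl, 10 mM MgCl2, 0.05% BSA, 0.01% Tween-20. Pyruvate kinase from T. brucei plus substrate met compound, then ADP (130 uM final). Luminescence was read post 45 min RT.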
LmPK inhibitor – inhibitors of Leishmania mexicana pyruvate kinase. Q27686. purified LmPK, Kinase-Glo ATP luminescence, 1 h. Potency, µM (top dose mostly 57.5 µM), most hits filed as inhibitors. 0.37% of 290,000 active. AID 1721
Target sequence (Q27686 whole entry, looked up): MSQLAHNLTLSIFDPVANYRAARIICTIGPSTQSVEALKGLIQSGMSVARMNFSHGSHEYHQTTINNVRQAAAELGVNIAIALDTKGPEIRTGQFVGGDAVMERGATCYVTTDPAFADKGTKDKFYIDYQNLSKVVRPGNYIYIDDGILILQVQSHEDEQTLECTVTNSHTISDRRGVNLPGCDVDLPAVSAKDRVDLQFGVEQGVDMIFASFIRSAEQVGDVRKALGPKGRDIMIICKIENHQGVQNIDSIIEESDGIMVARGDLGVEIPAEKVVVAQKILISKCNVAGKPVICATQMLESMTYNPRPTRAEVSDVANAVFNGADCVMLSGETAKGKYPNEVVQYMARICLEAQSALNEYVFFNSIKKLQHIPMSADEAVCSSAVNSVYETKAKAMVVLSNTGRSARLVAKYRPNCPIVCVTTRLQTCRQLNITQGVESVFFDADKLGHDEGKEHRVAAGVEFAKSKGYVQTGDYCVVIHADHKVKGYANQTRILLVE
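In 50 mM imidazole pH 7.2 with 7 mM MgCl2, LmPK (0.1 nM) turned over PEP (0.5 mM) and ADP (0.1 mM) for 1 h at room temperature. Luciferase read-out of ATP.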
Sm TGR block – S. mansoni TGR enzyme inhibition; Q962Y6; purified TGR, DTNB reduction, TNB absorbance 405 nm; Potency, µM (highest dose often 114 µM), hits mostly inhibitors; 3% of 360,000 active; AID 485364; further: nearly all actives have a fitted effect of over 60% in size
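First, TGR (20 nM dispensed) and NADPH were mixed with compound. Second, a 15 min room-temperature incubation followed. Third, further NADPH and then DTNB were added to start the reaction. Finally, TNB absorbance was monitored kinetically.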
FBPA Giardia inh – Giardia lamblia aldolase inhibition; A8B2U2; purified Giardia FBPA; Potency, µM (doses to about 59.6 µM), most hits filed as inhibitors; 0.71% of 290,000 active; AID 2451; further: nearly all actives have a fitted effect of over 55% in size
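40 nM FBPA preincubated 10 min at RT with compound (up to 57.5 uM final), then substrate plus GAPDH/TPI/NAD/arsenate coupling and diaphorase/resazurin added. Fluorescence read after 20 min at RT, 525/598 nm.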
Shiga toxin inh – Shiga toxin inhibition | 9.2% of 290,000 active | Vero cells, Shiga toxin protein synthesis inhibition reporter | inhibition, % at 38.7 µM; in the data active means inhibition mostly above about 28%, no sharp cut-off; inactive means mostly below about 43%
A number is an active result; - = inactive; ? = inconclusive; . = no result shown; + = active, no number; [ ] = dose if it differs, or a comment. Unless noted, the call rests on the fitted dose curve; in most records, active means well fitted curve in the direction sought with a large enough effect; inconclusive means small, poorly fitted or top-dose-only effect, or another doubt; inactive means no such curve, though single readings can be large; an effect the other way counts as inactive or inconclusive.

SMILES	CHX counter	Tb PYK inh	LmPK inhibitor	Sm TGR block	FBPA Giardia inh	Shiga toxin inh
Cc1cc2nc3c(=O)[nH]c(=O)nc-3n(C[C@H](O)[C@H](O)[C@H](O)COP(=O)(O)OP(=O)(O)OC[C@H]3O[C@@H](n4cnc5c(N)ncnc54)[C@H](O)[C@@H]3O)c2cc1C	.	-	.	.	.	.
Cc1ccc(C)c(CC(=O)N2CCCCC2c2cc(C(=O)Nc3ccc(F)c(Cl)c3)no2)c1 (configuration not stated)	.	-	.	.	.	.
Cc1ccsc1C(=O)Nc1ccc(OCc2ccccc2)cc1	18	-	-	-	-	68
COc1ccc(-c2n[nH]c(=S)n2-c2ccccc2C)cc1	-	?	28.2µM	-	-	-
c1ccc(-c2onc3c2CCCC3)cc1	16	-	-	-	-	71
CCN(CC)c1ncnc2c1ncn2[C@H]1CN(C2CCCC2)C[C@@H](CO)O1	.	-	.	.	.	.
Cc1noc(C)c1S(=O)(=O)NC(=O)C1(C)CCN1C(=O)C1(c2ccc(Cl)cc2)CCC1 (configuration not stated)	.	-	.	.	.	.
Brc1ccc(CNc2ccc3ncccc3c2)cc1	29.8	-	-	-	-	41.5
CCCS(=O)(=O)c1c(S(=O)(=O)CCC)c2c(N)cccn2c1C(=O)c1ccccc1	-	-	-	50µM	?	-
O=[N+]([O-])c1ccc(S(=O)(=O)Nc2nnc(C(F)(F)F)s2)cc1	-	-	-	14µM	-	-
COc1ccc(OC)c(NC(=O)N2CCCc3ccccc32)c1	25	-	-	-	-	-
Cc1ccccc1-c1ncnn1-c1sc2c(c1C#N)CCCCC2	.	-	.	-	.	.
O=C(Nn1cnc2ccccc2c1=O)c1ccc(Cl)c([N+](=O)[O-])c1	-	-	-	-	-	-
CNc1ccc(Cl)nn1	-	-	-	-	-	-
Cc1cc(C(=O)NC2CCCc3c2cnn3-c2ccc(C(C)(C)C)cc2)nn1C (configuration not stated)	-	-	-	-	.	-
O=C(O)c1cnn(-c2nc(-c3ccc(Cl)c(Cl)c3)cs2)c1C(F)(F)F	19	-	-	-	-	-
O=C(c1ccc2c(c1)OCO2)N1CCCCC1	-	.	.	.	-	-
O=C(Nc1ccc2ccccc2c1)c1cccnc1	46.7	-	-	-	-	+
COC(=O)Nc1nnc(/C=C/c2ccc(OC)cc2)s1	58	-	?	-	-	96
Cc1cc(=O)n(Cc2ccc(Br)cc2F)c2c1c(C)nn2-c1ccccc1	.	-	.	-	.	.
Cn1c(C(C#N)C(=O)c2ccco2)nc2ccccc21 (configuration not stated)	34	-	-	-	-	71
Cc1cnc(C(=O)OC(C(=O)c2ccccc2)c2ccccc2)cn1 (configuration not stated)	.	-	.	-	.	.
COc1ccccc1-c1c(C(F)(F)F)oc2cc(OS(C)(=O)=O)ccc2c1=O	25	-	-	-	-	-
CC(=O)c1cc2c(cc1NC(=O)CSc1nc3ccc(C)cc3[nH]1)OCO2	19.7	-	-	-	-	-
Cc1ccc(/C=c2\sc3nc(-c4ccco4)nn3c2=O)o1	-	-	-	8.9µM	-	-
SMILES	CHX counter	Tb PYK inh	LmPK inhibitor	Sm TGR block	FBPA Giardia inh	Shiga toxin inh
Cc1ccc(NC(=O)C2COc3ccccc3O2)cc1S(=O)(=O)N1CCOCC1 (configuration not stated)	.	-	.	-	.	.
CCCCN(C)CCNC(=O)Cn1ncc2c3ccccc3n(CCC)c2c1=O	.	-	.	-	.	.
O=C(NCC1CCCN(C(=O)c2cccc(C(F)(F)F)c2)C1)c1ccc(F)cc1 (configuration not stated)	16.2	-	-	-	-	-
COc1ccc(Nc2ncc(C(=O)Nc3ccc(F)cc3F)c3ccccc23)cc1	.	-	.	-	.	.
COc1ccc(CNC(=O)Cc2c(C)c3c(cc(C)c4c(C)coc43)oc2=O)cc1OC	.	-	.	-	.	.
Cc1ccccc1NC(=O)c1c(C)oc2ccc(O)c(CN3CCCC3)c12	.	-	.	-	.	.
Cc1ccccc1N(CC(=O)NCc1ccco1)C(=O)CCC(=O)Nc1nccs1	-	-	-	-	-	-
COc1cc(CNC(=O)C2CCCC2)cc(OC)c1OC	-	-	-	3.16µM	-	-
CCOC(=O)NCCOc1ccc(Oc2ccccc2)cc1	21	.	.	.	-	30
COc1cccc(NC(=O)c2cccc(C(=O)Nc3cccc(OC)c3)c2)c1	-	-	-	-	-	-
Cc1cccc(/C(N)=N/OC(=O)COc2ccc(Cl)cc2)c1	-	-	-	-	-	-
COc1cc(NC(=O)C/C(C)=N/NC(=O)C(OC)c2ccccc2)c(OC)cc1Cl (configuration not stated)	-	-	-	-	-	-
CCc1cccc(C)c1NC(=O)c1cc(CN2CCCC2)on1	.	-	.	-	.	.
Clc1ccc(Sc2cc(Cl)c(Cl)cc2Cl)cc1	-	.	.	.	-	-
Cc1ccc(C#N)c(SCc2nnc(-c3ccc(Cl)cc3)o2)n1	78	-	-	-	-	128
C/C(=N\NC(=O)c1n[nH]c2c1CCC2)c1cccs1	-	-	11.2µM	-	-	-
Cc1c(C(=O)Nc2cccnc2)oc2ccc(Br)cc12	33.6	-	-	-	-	75.0
COCCOC(=O)CSc1ncccc1-c1nc2cc(C)c(C)cc2[nH]1	32.8	-	14.1µM	-	-	-
CCOC(=O)/C(C#N)=C/c1cc(C)n(-c2ccccc2)c1C	49.9	-	-	-	-	110.7
Cc1cccc(C(=O)N2c3ccccc3C(=O)OC2c2ccc3c(c2)OCO3)c1 (configuration not stated)	21	-	-	-	-	-
CCOC(=O)C1=CCN(S(=O)(=O)c2ccccc2Br)C1c1ccc(C)cc1 (configuration not stated)	.	-	.	.	.	.
Cc1ccc(NC(=O)Cn2c(=O)n(CCCCC(=O)NCc3ccco3)c(=O)c3ccccc32)cc1	-	-	-	-	-	-
CC(C)(C)NC(=O)CN(C(=O)CCC(=O)Nc1nccs1)c1ccc2c(c1)OCCO2	-	-	-	-	-	-
Cc1cc(C=O)c(C)n1-c1cc(C(F)(F)F)ccc1N1CCOCC1	-	-	-	50.1µM	-	-
COc1ccc(C2(Nc3cccc(C(=O)O)c3C)C(=O)c3ccccc3C2=O)cc1	.	-	.	-	.	.
Oc1cccc(NC(=S)N=Nc2c(O)[nH]c3ccccc23)c1	42.1	-	-	-	?	62.1
O=C(CCCc1ccccc1)NCCc1ccc(F)cc1	28.6	-	-	-	-	92.4
Cc1nnc(NC(=O)c2ccncc2)s1	-	-	-	-	-	-
Cc1cc(C)n(CC(O)COc2ccc(Cl)cc2Cl)n1 (configuration not stated)	30	-	-	-	-	29
